# Results from PubChem BioAssay (NCI).
# About 83,000 compounds went through this panel and 20% of them were active in at least one assay; those are over-represented in the sample as a whole.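 Assay: single dose, 48 h. Readout: percent growth (0 = no net growth; negative = cell death). Active: <10.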 Values without a mark were called inactive. Calls of active or inactive are those of the source.
# Test system: A498 renal
# Assay: NCI-60 one-dose screen, 48 h (100 = growth as untreated, 0 = no growth, -100 = all killed)
# Conditions: 10 µM unless noted
row,Structure (SMILES),growth
1,CN1CCN(Cc2ccc(NC(=O)c3cncc(C#Cc4cnc5ccc(N6CCN(C)CC6)nn45)c3)cc2C(F)(F)F)CC1,43.7%
2,O=C(O)c1cn(C2CC2)c2cc(N3CCN(C(=O)CN4C(=O)CSC4=O)CC3)c(F)cc2c1=O,101%
3,NC/C(=C/F)COc1ccc2nc(NCc3cccnc3)oc2c1,50.5%
4,C=C(C)[C@@H]1CC[C@]2(C(=O)NCCCCCN(CCC#N)CCC#N)CC[C@]3(C)[C@H](CC[C@@H]4[C@@]5(C)CCC(=O)C(C)(C)[C@@H]5CC[C@]43C)[C@@H]12,48.9%
5,CCCCNNC(=O)c1ccc(-c2cccc(F)c2F)cc1,-6.27% (active)
6,C#Cc1ccc(C(=O)NCc2ccc(/C=C/C(=O)c3nccn3C)cc2)cc1,38.1%
7,COc1ccc(/C(N)=N/C(N)=N/c2nc3ccccc3s2)cc1,64.9%
8,O=C(CN1CCN(c2cc(=O)[nH]c3ccc(F)cc23)CC1)Nc1ccc(Cl)cc1,54.9%
9,Cc1ccc(-n2cc(/C=C/C(=O)c3ccc(O)cc3)c(-c3ccc(S(C)(=O)=O)cc3)n2)cc1,99.2%
10,O=S(=O)(NCCCNc1nccc(-c2[nH]c(-c3ccccc3)nc2-c2ccc(Cl)c(O)c2)n1)c1cccc(F)c1,101%
11,Cc1cc(-c2ccc(Cl)cc2)n(Cc2nnc(SCC(=O)Nc3ccc(S(N)(=O)=O)cc3)n2C2CCCCC2)n1,111%
12,Oc1cccc2ccc(-c3nnc(SCc4ccc(O)c5ncccc45)n3-c3ccccc3)nc12,31.5%
13,Cc1ccc(-c2nn(-c3ccccc3)cc2/C=C/C(=O)c2ccc(NC(=O)CCCCCCC(=O)NO)cc2)cc1,58.2%
14,CC(C)(C)c1ccc(C(=O)Nc2sc3c(c2C(N)=O)CCC(O)C3)cc1 (stereo not drawn),78%
15,O=C(Nc1ccc2c(ccn2Cc2ccccn2)c1)c1ccnnc1,56.8%
16,CC(C)(C)c1ccc(C(=O)Nc2sc3c(c2C(N)=O)CC/C(=N\O)C3)cc1,34.6%
17,NC(N)=Nc1ccc(Oc2cccc(Nc3ccc(Cl)cc3)c2)cn1,-4.07% (active)
18,CCc1cccc(NC(=O)CNc2cc(S(=O)(=O)N(C)C)cc(C)c2C)c1,35.5%
19,COc1ccc(N2C(=O)c3cc(Cl)ccc3NC2SCc2ccccc2)cc1 (stereo not drawn),84.7%

row,Structure (SMILES),growth
1,O=C(CN1CCN(c2cc(=O)n(-c3ccccc3)c3ccccc23)CC1)Nc1nc(-c2ccc(Cl)cc2)cs1,40.7%
2,COc1ccc(C2c3sc4c(C)cccc4c3Oc3nc(CC(=O)Nc4ccccc4)[nH]c(=O)c32)cc1 (stereo not drawn),70.6%
3,O=C(/C=C/c1ccc(F)cc1)c1ccc(O)cc1,101%
4,Cn1ccnc1C(=O)/C=C/c1ccc(NC(=O)c2c(F)c(F)c(F)c(F)c2F)cc1,113%
5,Nc1cc(-c2c[nH]c3ccc(Br)cc23)nc2cc(-c3c[nH]c4ccc(Br)cc34)nn12,7.08% (active)
6,C#CCC#CCN1CCC[C@H]1C(=O)NCC(=O)OC,129%
7,COc1cc(/C=C/C(=O)c2ccc(NC(=O)CSc3nnc(-c4ccc(-c5nc6ccc(Cl)cc6[nH]5)cc4)o3)cc2)cc(OC)c1OC,101%
8,Oc1cccc2ccc(-c3nnc(SCc4ccc(O)c5ncccc45)o3)nc12,35.2%
9,NS(=O)(=O)c1ccc(Nc2nc(SCc3ccccc3)nc3ccccc23)cc1,48.5%
10,O=C1[C@@H]2Cc3c([nH]c4ccccc34)[C@H](c3c(Cl)cccc3Cl)N2C(=O)CN1C1CCN(CC2CCCCC2)CC1,87.1%
11,NS(=O)(=O)c1ccc(Nc2nc(N/N=C/c3c[nH]c4ccccc34)nc(Nc3ccccc3)n2)cc1,51.2%
12,N#Cc1c(-c2cccs2)cc(-c2cnccn2)nc1SCC(=O)Nc1ccc(Br)cc1,6.18% (active)
13,COc1ccc(Cn2cc3c(c2-c2cc(OC)c(OC)c(OC)c2)CCc2c(CN4CCOCC4)noc2-3)cc1,-0.0936% (active)
14,C=CCn1c(SCC(=O)Nc2ccc(C(=O)/C=C/c3ccc(C)cc3)cc2)nnc1-c1c[nH]c2ccccc12,95.1%
15,COc1ccccc1C(=O)Nc1cccc2c1C(=O)C(=O)C=C2,38.4%
16,COc1cc(-c2nn(C(C)(C)C)cc2-c2ccnc(NCCCNS(=O)(=O)c3ccc(Cl)cc3)n2)ccc1Cl,49.4%
17,CCc1cccc2c3c(sc12)C(c1ccc(Cl)cc1)C(C#N)=C(/N=C/c1ccc(Cl)cc1)O3 (stereo not drawn),-4.9% (active)
18,C=C(C=O)[C@@H]1CC[C@]2(COC(C)=O)CC[C@]3(C)C(CC[C@@H]4[C@@]5(C)CC[C@H](OC(C)=O)C(C)(C)[C@@H]5CC[C@]43C)[C@@H]12 (stereo partly drawn),-41% (active)
19,COc1ccccc1N1CCN(C2=CC(=O)C(C)=C(C)C2=O)CC1,86.3%
